Assay outcomes as filed in PubChem.
NPSR antag: qHTS Assay for Antagonists of the Neuropeptide S Receptor: cAMP Signal Transduction; CHO-NPSR cells, cAMP TR-FRET, antagonist mode; Potency, µM (titrated, usually from 38.3 µM), inactives show at the top dose activity change, negative = inhibition, usual class: inhibitors; 220,000 compounds, 1% hits; Q6W5P4; further: nearly all actives have a fitted effect of over 50% in size
VP16 counter: VP16 counterscreen qHTS for inhibitors of ROR gamma transcriptional activity | Drosophila S2 Gal4-VP16 UAS-luciferase, luminescence, 20 h | Potency, µM (top dose mostly 53.6 µM), inactives show at the highest dose activity, negative = inhibition, actives largely listed as inhibitors | 310,000 compounds, 3.5% hits | AID 2546, 2010;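 further: Gal4-VP16 expression switched on by copper sulfate through the metallothionein promoter; nearly all actives have a fitted effect of over 50% in size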
RORg inh: qHTS for inhibitors of ROR gamma transcriptional activity | Nuclear receptor ROR-gamma (Mus musculus), P51450 | Drosophila S2 Gal4-RORgamma UAS-luciferase reporter, 20 h | Potency, µM (doses to about 53.6 µM), inactives show at the top dose activity change, negative = inhibition, usual class: inhibitors | 310,000 compounds, 5.4% hits; further: nearly all actives have a fitted effect of over 60% in size
Target sequence (P51450 whole entry, looked up, the tested form may be a part): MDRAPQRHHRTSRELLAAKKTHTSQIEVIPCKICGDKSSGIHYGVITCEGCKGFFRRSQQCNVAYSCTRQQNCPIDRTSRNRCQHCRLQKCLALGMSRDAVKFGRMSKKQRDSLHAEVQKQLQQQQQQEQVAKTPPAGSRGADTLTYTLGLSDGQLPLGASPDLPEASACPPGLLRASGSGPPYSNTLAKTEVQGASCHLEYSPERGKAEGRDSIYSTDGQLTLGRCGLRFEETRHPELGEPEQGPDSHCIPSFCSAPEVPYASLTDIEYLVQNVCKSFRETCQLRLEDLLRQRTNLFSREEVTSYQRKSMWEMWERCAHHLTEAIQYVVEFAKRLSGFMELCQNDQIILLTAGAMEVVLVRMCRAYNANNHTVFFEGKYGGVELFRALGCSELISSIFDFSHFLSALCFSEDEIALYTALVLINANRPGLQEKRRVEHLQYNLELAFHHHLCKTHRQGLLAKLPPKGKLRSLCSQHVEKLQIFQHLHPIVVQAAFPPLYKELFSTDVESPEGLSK
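In this cell-based reporter format, copper sulfate (700 uM final) drives Gal4–ROR gamma fusion expression from a metallothionein promoter in Drosophila Schneider cells; compounds preincubated 1 hr, reporter read after 20 hr at ambient temperature.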
B2AR arrestin: qHTS assay of beta-arrestin-biased ligands of beta2-adrenergic receptor; Beta-2 adrenergic receptor (Homo sapiens), P07550; beta-arrestin recruitment to beta2AR, cell-based reporter; Potency, µM (top dose mostly 46.1 µM), for inactives: at the highest dose activation, hits mostly activators; 330,000 compounds, 0.02% hits; AID 492947, 2010;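 further: 0% = DMSO controls and full agonism = EC100 isoproterenol or metaproterenol; nearly all actives have a fitted effect of over 65% in size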
* hit, by the source's call; ? = inconclusive; . = no result shown; [ ] = remark or other dose. This is a sample that favours compounds with a hit; in the whole collection about 5.7% have one here. The call rests on the fitted dose curve; in most records, active means well fitted curve in the direction sought with a large enough effect; inconclusive means small, poorly fitted or top-dose-only effect, or another doubt; inactive means no such curve, though single readings can be large; an effect the other way counts as inactive or inconclusive. Unless noted, on the % scale 0 is the no-effect control and ±100 the full control effect; potency means the concentration at half of the fitted maximal effect.

SMILES	NPSR antag	VP16 counter	RORg inh	B2AR arrestin
CC(O)CNCCNCc1c(OCc2ccccc2)ccc2ccccc12 (stereo unspecified)	7.3%[46.1 µM]	22.4µM*	?	-0.2%
O=C(CCCn1c(=S)[nH]c2cc3c(cc2c1=O)OCO3)N1CCN(c2ccc(F)cc2)CC1	-19.4%[46.1 µM]	?	7.94µM*	0.1%
O=C(N/N=C/C=C/c1ccccc1)c1cccs1	-31.2%	2.82µM*	2.82µM*	0.2%
O=[N+]([O-])c1ccc(N2CCC(O)CC2)nc1	12.6%	1.6%	-8.5%	-1.6%
CC(C)c1nnc(NC(=O)c2ccc3c(c2)OCO3)s1	-1.7%	?	6.31µM*	0.2%
O=C(N/N=C/c1ccccc1F)c1cccc2ccccc12	.	?	-3.7%	0.0%
CC(=O)C(Sc1ncnc2sc3c(c12)CCCC3)C(C)=O	1.1%	15.8µM*	11.2µM*	0.0%
COc1ncc2nc(-c3cn(C)c4ccccc34)c(=O)n(CCc3ccccc3)c2n1	.	1.8%	-1.2%	.
CC(C)(C)C(=O)OCOP(=O)(COCCn1cnc2c(N)ncnc21)OCOC(=O)C(C)(C)C	.	-2.8%	-14.6%[10 µM]	.
CCC(=O)Nc1ccc(C(=O)N/N=C/c2c(C)[nH]c3ccccc23)cc1	-21.4%	-9.4%	13.8%	-0.6%
Cc1cc(C)c(C(=O)/C=C/c2ccc3c(c2)OCO3)c(=O)[nH]1	-23.1%	-3.3%	19.7%	0.0%
Cc1ccc(NC(=O)c2c([N+](=O)[O-])c(C(C)(C)C)nn2C)cc1	-8.5%	3.0%	18.2%	-0.1%
O=C(Nc1ccc2c(c1)OCO2)c1cc(-c2ccc(O)cc2)on1	.	?	0.0%	-0.1%
O=C(N/N=C/C=C\c1ccccc1[N+](=O)[O-])c1ccncc1	-39.1%	?	10µM*	-0.3%
Cc1nn(Cc2ccccc2)c(C)c1N	9.5%	-17.7%	-19.8%	0.1%
O=C(N/N=C/c1sc(N2CCOCC2)nc1-c1ccccc1)c1ccccc1O	-20.0%	2.82µM*	2.24µM*	0.0%
COC(=O)c1sccc1N/N=C/c1cccc(OC)c1O	32.6%	15.8µM*	?	-0.3%
Cc1occc1C(=O)NNC(=O)c1ccccc1C(=O)O	12.6%	-6.2%	?	-0.2%
O=[N+]([O-])c1c(NCCCO)cc(Sc2nc3ccccc3s2)c2nonc12	?	1.1%	15.5%	3.7%
Cc1cccc(C)c1N=C1NN=C(c2ccccc2F)CS1	?	10µM*	7.94µM*	0.0%
N#Cc1ccc(-c2cccnc2)nc1SCC(=O)Nc1sc2c(c1C#N)CCC2	-12.9%[46.1 µM]	?	12.6µM*	0.0%
COc1cc(/C=N/NC(=S)Nc2cccnc2)cc(OC)c1OC	-22.9%	0.6%	-1.2%	?
O=C(CN1CCCc2ccccc21)N/N=C/c1ccc(O)cc1O	-1.2%	22.4µM*	?	0.4%
Cc1cc(-c2ccccc2)nc(N/N=C/c2ccco2)n1	-9.2%[46.1 µM]	?	8.91µM*	-4.0%
CS(=O)(=O)N1CCC2(CCN(c3ccccn3)CC2)CC1	.	-1.2%	-5.4%	.
SMILES	NPSR antag	VP16 counter	RORg inh	B2AR arrestin
Cc1nc2c(C#N)c[nH]n2c(=O)c1Cc1ccccc1	-0.1%[46.1 µM]	-2.2%	25.5%	-0.1%
O=C(N/N=C/c1ccco1)C(O)C(O)C(=O)N/N=C/c1ccco1 (stereo unspecified)	.	-2.0%	-5.2%	-0.9%
c1ccc(-c2csc3ncnc(N4CCc5ccccc5C4)c23)cc1	-39.0%	12.6µM*	?	-0.8%
CCOC(=O)c1c(-c2ccccc2)csc1NC(=S)NC	-19.5%	1µM*	?	-0.7%
O=S(=O)(Cc1cc(Sc2ccc(Cl)cc2)nc(-c2ccccc2)n1)c1ccccc1	-23.2%[46.1 µM]	4.1%	3.0%	0.1%
O=C(O)CCSCC(=O)c1ccc2c(c1)OCCO2	2.6%[7.67 µM]	3.55µM*	2µM*	-0.2%
NC(=O)NNC1=Nc2cccc3cccc1c23	-22.0%	-10.8%	-34.6%	-0.1%
CCOc1ccccc1-c1ccc(C(=O)O)o1	.	-3.2%[96.6 µM]	-42.9%[96.6 µM]	.
c1ncc(CCCC2CCNCC2)[nH]1	.	12.6%	0.7%	.
O=C(O)COc1ccc(CCNS(=O)(=O)c2ccccc2)s1	.	-3.2%	0.0%	.
c1ccc(CSc2ccc(-c3ccccn3)nn2)cc1	-15.8%	1.5%	7.94µM*	-0.1%
COC(=O)C(OC(=O)c1ccccc1)C(C)Br (stereo unspecified)	.	.	.	-1.3%
CC[C@H](C)[C@H](N)C(=O)N[C@H]1CCC(=O)NCC(C(=O)N[C@@H](Cc2ccc(O)cc2)C(=O)N[C@@H](CCCNC(=N)N)C(=O)N[C@@H](CC(C)C)C(=O)N[C@@H](CCCNC(=N)N)C(=O)N[C@@H](Cc2ccc(O)cc2)C(N)=O)NC(=O)[C@@H]2CCCN2C(=O)[C@@H](NC(=O)[C@@H](N)[C@@H](C)CC)CCC(=O)NCC(C(=O)N[C@@H](Cc2ccc(O)cc2)C(=O)N[C@@H](CCCNC(=N)N)C(=O)N[C@@H](CC(C)C)C(=O)N[C@@H](CCCNC(=N)N)C(=O)N[C@@H](Cc2ccc(O)cc2)C(N)=O)NC(=O)[C@@H]2CCCN2C1=O (stereo partly specified)	.	-1.8%	-2.6%	.
CCCOc1ccc2ccccc2c1/C=N/n1c(C)nnc1-n1nc(C)cc1C	-7.4%[46.1 µM]	1.0%	0.0%	0.1%
CCN(CC(=O)Nc1sc2c(c1C#N)CCCC2)Cc1nc2ccccc2c(=O)[nH]1	-6.1%	?	5.62µM*	0.0%
COc1cccc(N2C(=O)/C(=C\c3cccs3)NC2=S)c1	-27.7%	?	10µM*	0.2%
CCCC(=O)NC(c1ccc(C)cc1)c1ccc2cccnc2c1O (stereo unspecified)	.	2.24µM*	1.58µM*	8.1%
COc1ccc(CCN(C)C2CC(=O)N(c3ccccc3)C2=O)cc1OC (stereo unspecified)	16.5%	15.8µM*	?	-0.7%
Cc1cccnc1Nc1nc(-c2ccccn2)cs1	0.794µM*	?	0.0224µM*	?
O=C(N/N=C1/CCc2ccccc21)C1CC1	2.5%	4.2%	7.6%	-0.2%
C=CCNC(=S)NNC(=O)c1cccc2ccccc12	-9.8%[46.1 µM]	-27.2%	1.12µM*	-0.5%
CCN1CCC(O)(C#Cc2ccccc2)CC1	.	1.0%	22.0%	0.4%
N#C/C(=N\Nc1ccccc1)C(N)=S	?	?	12.6µM*	-0.7%
Cc1ccc2[nH]c3c(N4CCN(Cc5ccccc5)CC4)ncnc3c2c1	12.6µM*	3.55µM*	?	0.0%
O=c1c2ccccc2[nH]c(=S)n1CCCN1CCN(c2ccccc2F)CC1	.	8.91µM*	3.55µM*	0.3%
Cc1ccc(Nc2nc(-c3ccc(O)c(O)c3)cs2)nc1	8.7%	6.31µM*	12.6µM*	3.1%
O=C(N/N=C/c1c(O)ccc2ccccc12)c1ccc(CO)nc1	.	6.31µM*	3.98µM*	-0.2%
O=S(=O)(O)c1ccc2c(c1)-c1nc-2nc2[nH]c(nc3nc(nc4[nH]c(n1)c1ccc(S(=O)(=O)O)cc41)-c1ccc(S(=O)(=O)O)cc1-3)c1ccc(S(=O)(=O)O)cc21	.	-24.2%	-38.9%	.
